The whole screen tested about 300,000 compounds, of which about 37,000 (12%) were called active. Cut-off read from the data, not from the text of the source: active = max response mostly above about 13% (no sharp cut-off); inactive = mostly below about 14%. Many of the other results were omitted from the sample, so actives are more common in it than they were.

A short description of this test: Cycloheximide Counterscreen for Small Molecule Inhibitors of Shiga Toxin. Note: read at 38.3 µM for the half of the compounds with a filed dose; 0% is about no effect. Conditions: cell reporter, cycloheximide protein synthesis inhibition counterscreen; hits give high values. For orientation: The purpose of a counterscreen is to sort out artefacts and off-target activity.
On to `COc1ccc(CCNc2nc3ccc(C)cc3n3cnnc23)cc1OC`, for which the max response is -4.65% (inactive). The value for `O=C(Nc1cccnc1)c1ccc2c(c1)OCO2` was 19.3% (active); that for `CC(C)(C)c1ccc(C(=O)NCCn2c(N)c(C#N)c3nc4ccccc4nc32)cc1` was -4.74% (inactive); that for `Clc1cccc(N=C2NN=C(c3ccc4c(c3)OCCO4)CS2)c1` was 74.7% (active). `Cc1nc([N+](=O)[O-])nn1C12CC3CC(CC(Br)(C3)C1)C2`: the max response is 15.4% (inactive). The result for `Cc1ccc(NC(=O)C(C)c2cccc(C(=O)c3ccccc3)c2)cc1` (stereo unspecified) reads 26.6% (active). Take `FC(F)(F)c1cc(-c2ccco2)nc(NCc2ccc(Cl)cc2)n1`: the max response was -4.49% (inactive). As for `NC(=O)C1CCN(C(=O)COc2ccc3c4c(c(=O)oc3c2)CCC4)CC1`, the max response is -1.44% (inactive). For `Cc1ccc(NC(=O)c2ccn(C(=O)Nc3ccccc3)n2)c(C)c1`, the max response was 43.3% (active). `O=C(CSc1nc2ccccc2o1)N1c2ccccc2Sc2ccc(Cl)cc21`: the max response was -1.63% (inactive). With `Cc1ccc(C(=O)OCC(=O)NC(=O)Cc2ccccc2)c(O)c1`, the max response was 4.77% (inactive).

Regarding `CC1CCN(C(=O)CCc2nnc3ccc(NCc4ccco4)nn23)CC1`, the max response is -0.588% (inactive). The result for `Cc1cc(C)n(CC(O)CN(c2ccccc2)S(=O)(=O)c2ccc3ccccc3c2)n1` (stereo unspecified) reads -3.48% (inactive); that for `Cc1ccc(Nc2ncnc3c2cnn3C)c(C)c1`, 1.06% (inactive).

`COc1ccc(C(=O)COC(=O)CNC(=O)c2cccs2)cc1Br`: the max response is -4.46% (inactive).

With `CC(=O)c1ccc(S(=O)(=O)N2CCC(Oc3ccc(-n4cnnn4)cc3)CC2)cc1`, the max response was -8.92% (inactive). In the case of `CCOC(=O)c1nnn(-c2nonc2-n2cccc2)c1CN1CCC(C(=O)OCC)CC1`, the max response is -2.67% (inactive).

Turning to `CC(=O)OC(C(=O)NC1CCCCC1)c1ccccc1` (stereo unspecified), the max response was -1.59% (inactive). For `CCc1ccc(OC(C)C(=O)Nc2ccc(S(=O)(=O)Nc3cc(C)on3)cc2)cc1` (stereo unspecified), the max response is -1.86% (inactive). Turning to `Cc1ccc(-c2nc(-c3ccncc3)no2)c(C)c1`, the max response was 43.8% (active).

`C=CCn1cc(Cl)cc(C(=O)Nc2ccccc2)c1=O`: the max response is 14.1% (active). As for `S=C(NCc1ccco1)NCc1ccccc1Cl`, the max response is -2.41% (inactive). Regarding `Cc1ccc(OC(=O)c2cncc(Br)c2)c(C)c1`, the max response is -1.19% (inactive).

On to `Cc1ccc(/C=C2/SC(=S)N(CCC(=O)NCCCN3CCOCC3)C2=O)cc1`, for which the max response is 11.5% (active). With `Cc1ccc(CS(=O)(=O)c2ncc(Cl)c(C(=O)Nc3nnc(C)s3)n2)cc1`, the max response is 66% (active). In the case of `COc1ccccc1CCNS(=O)(=O)c1cc2c3c(c1)C(C)C(=O)N3CCC2` (stereo unspecified), the max response is 4.12% (inactive). With `O=C(Nc1cccc(-c2nc3ncccc3o2)c1)c1ccco1`, the max response is 29.9% (active).

Consider `c1ccc(-c2cnc(CN3CCN(c4ccccc4)CC3)o2)cc1`, for which the max response was 7.72% (inactive). On to `O=C(Nc1ccc(Oc2ccccc2)cc1)c1ccco1`, for which the max response is 37.5% (active).

For the compound `CC(=O)c1ccc(N2CCN(S(=O)(=O)c3ccc4c(c3)CC(=O)N4C)CC2)cc1`, the max response is 11.5% (inactive). Take `COc1ccc(CCNC(=O)/C(C#N)=C2\N=C(NC(=O)c3cccs3)c3ccccc32)cc1`: the max response was -2.25% (inactive).

Regarding `C/C=C(/C)C(=O)O[C@@H]1c2cc3c(c4c2[C@@]2(CO4)C(=O)C(OC)=C(OC)C=C2C[C@@H](C)[C@H]1C)OCO3`, the max response is -1.03% (inactive).

Turning to `O=C(/C=C/c1ccccc1)N/C(=C/c1ccccc1)C(=O)Nc1ccccc1O`, the max response was 8.16% (inactive). Turning to `O=C(O)CCS(=O)(=O)c1ccc(-c2ccccc2)cc1`, the max response was -1.33% (inactive). As to `CN(CCC(=O)Nc1cc(S(=O)(=O)N(C)C)ccc1Cl)CC(=O)Nc1ccc(F)cc1`, the max response is -1.74% (inactive). For the compound `Cc1ccc(S(=O)(=O)NCc2ccc(C(=O)NC3CCC(C)CC3)cc2)cc1` (stereo unspecified), the max response was -10.9% (inactive). As for `NS(=O)(=O)c1ccc(CNC(=O)c2cnccn2)cc1`, the max response is -2.6% (inactive). In the case of `COC(=O)[C@@H]1CCCN1C(=O)c1cc(COc2cccc3cccnc23)on1`, the max response was -3.11% (inactive). The result for `Cc1ccccc1NC(=O)Cn1cc(C(=O)C2CC2)c2ccccc21` reads -4.37% (inactive); that for `CCCNC(=O)CSc1nc(Cc2ccccc2)nc2ccccc12`, -5% (inactive); that for `CCc1ccc(CNC(=O)CCc2nc(-c3cccs3)no2)cc1`, -4.69% (inactive). The value for `O=C(c1ccc2nc(N3CCOCC3)sc2c1)N1CCN(c2ccc(Cl)cc2)CC1` was 1.7% (inactive); that for `Cc1cc(C)c2nc(NC(=O)c3ccc4c(c3)OCO4)sc2c1` was -3.86% (inactive); that for `O=C(COC(=O)c1cccc(Br)c1)Nc1cccc2c1C(=O)c1ccccc1C2=O` was 25.2% (active).

As for `CC(C)NC(=O)C(=O)N/N=C/c1ccco1`, the max response was 6.82% (inactive). With `CCOCN(C(=O)Cn1c(C(C)O)nc2ccccc21)c1c(C)cccc1CC` (stereo unspecified), the max response is -4.33% (inactive). Consider `COc1cc(C2NC(=O)NC(c3ccccc3)=C2C(C)=O)c(Br)cc1OCC(N)=O` (stereo unspecified), for which the max response was -1.35% (inactive). The result for `CN(C)c1ccc(/C=N/NC(=O)C(O)c2ccc(Br)cc2)cc1` (stereo unspecified) reads 8.48% (inactive); that for `COc1cccc2sc(N(CCCN(C)C)C(=O)CCS(=O)(=O)c3ccccc3)nc12`, 11.6% (inactive). For `COCc1c(C(=O)N/N=C\c2cccnc2)nnn1-c1nonc1N`, the max response is -4.36% (inactive). With `O=C(COC(=O)c1ccc2c(c1)OCCO2)NCc1ccccc1`, the max response is 10.5% (inactive). On to `CC(C)C(=O)Nc1ccc(C(=O)NNC(=O)c2cccs2)cc1`, for which the max response is 19.4% (active). `CC1=NN(/C(=N\c2nnc(C)s2)Nc2ccccc2)[C@H](c2ccc(C)cc2)S1`: the max response is -0.911% (inactive). On to `CCOC(=O)C1=C(O)/C(=C/c2ccc(OCC(=O)Nc3ccc(C)cc3)cc2)N=C1C`, for which the max response is -7% (inactive). For the compound `Cc1cc(Cl)c2oc(C(=O)N(C)C(C)c3ccccn3)c(C)c2c1` (stereo unspecified), the max response is 28.7% (active). `CN(C)CCNC(=O)c1[nH]nc2c1CCc1ccccc1-2`: the max response was 41.8% (active). With `COc1ccc2c(c1)c1nc3n(c(=O)c1n2CC(=O)Nc1ccccc1)CCS3`, the max response was -2.14% (inactive). As to `CC1(C)CC(=O)c2c(n(S(=O)(=O)c3ccccc3)c3ccc(NS(=O)(=O)c4ccccc4)cc23)C1`, the max response is -1.24% (inactive). Take `COc1cc(/C=N/NC(=O)CNC(=O)c2ccncc2)ccc1OC(C)=O`: the max response was -4.24% (inactive).

Turning to `CNC(=S)N/N=C/c1cn(Cc2ccc(C)cc2)c2ccccc12`, the max response was 3.75% (inactive).

As to `COc1ccc([N+](=O)[O-])cc1NC(=O)C(C)OC(=O)C1c2ccccc2Oc2ccccc21` (stereo unspecified), the max response is -1.06% (inactive).

On to `O=C(CSc1nnc(-c2c[nH]c3ccccc23)o1)c1ccccc1`, for which the max response was 8.16% (inactive).

In the case of `Cc1cc(C(=O)N/N=C\C(Br)=C\c2ccccc2)c(C)o1`, the max response was 32.4% (active). Take `Cc1ccc(N(C(=O)c2ccc(S(=O)(=O)N(C)C)cc2)C2C=CS(=O)(=O)C2)cc1` (stereo unspecified): the max response was -2.02% (inactive).

For `Cn1cnc2c1c(=O)n(Cc1ccccc1C#N)c(=O)n2C`, the max response was 7.66% (inactive). Consider `CS(=O)(=O)N(CC(=O)N1CCOCC1)c1cccc(Cl)c1Cl`, for which the max response was 4.45% (inactive). Regarding `CC(=O)Oc1ccc(N(C(C)=O)S(=O)(=O)c2ccc3ccccc3c2)cc1Br`, the max response was -1.7% (inactive). Take `COc1ccc(CCNS(=O)(=O)c2cn(C)nc2C)cc1`: the max response was -0.628% (inactive). On to `Cc1ccc(NC(=O)c2oc3ccccc3c2C)c([N+](=O)[O-])c1`, for which the max response is 29.7% (active). In the case of `CCN(CC)C(=O)CCC(=O)Nc1ccc(C(=O)OC)cc1`, the max response is 0.562% (inactive). Regarding `COc1ccccc1CN1CCCC(N2CCN(c3ccc(F)cc3)CC2)C1` (stereo unspecified), the max response is 0.35% (inactive). The value for `CCCOc1ccc(C(=O)C(CCC(CNCC)C(=O)c2ccc(OCCC)cc2)CNCC)cc1` (stereo unspecified) was -10% (inactive); that for `CNC(=O)c1[nH]cnc1C(=O)N[C@@H](CC(C)C)C(=O)OC(C)(C)C` was -1.12% (inactive); that for `Cc1ccc(C(=O)Nc2ccc(C)c(S(=O)(=O)N(C)C)c2)s1` was 73.5% (active). `O=C(NC1CCCC1)C(c1ccc(Cl)cc1)N(C(=O)c1csnn1)C1CC1` (stereo unspecified): the max response is -3.62% (inactive). With `COC(=O)c1ccc(CNC(=O)c2ccc3oc(C(C)C)nc3c2)cc1`, the max response is 49.5% (active). As for `COc1ccc(-n2c(C)nc3c(cnn3-c3ccccc3)c2=O)cc1`, the max response is -2.87% (inactive). The result for `COc1cc(S(=O)(=O)N2CCOCC2)ccc1NC(=O)COc1ccc(N(C)S(=O)(=O)c2ccc(C)cc2)cc1` reads -7.22% (inactive).

For the compound `O=C(c1cc(C(=O)N2CCN(c3ccc(F)cc3)CC2)cc([N+](=O)[O-])c1)N1CCN(c2ccc(F)cc2)CC1`, the max response was 1.24% (inactive). Take `COCCn1c(=S)[nH]c2cc(C(=O)NCCc3ccc(OC)c(OC)c3)ccc2c1=O`: the max response is -1.71% (inactive). The value for `CCCCNC(=O)c1ccccc1NC(=O)C1=C(C)OCCS1` was 1.86% (inactive); that for `CC(c1ccccc1)n1c(NCCCn2ccnc2)nc2c1c(=O)[nH]c(=O)n2C` (stereo unspecified) was -2.03% (inactive); that for `Cn1c(=O)[nH]c(=O)c2c1nc(CN1CCN(c3ccccc3F)CC1)n2CCc1ccccc1` was 2.36% (inactive). Consider `CC1CC(C)CN(CCOc2cccc3ccccc23)C1` (stereo unspecified), for which the max response is -3.88% (inactive). For the compound `CCN(CC)C(=O)COc1coc(CN2CCN(Cc3ccccc3)CC2)cc1=O`, the max response is -3.15% (inactive).

In the case of `COc1cccc(CNC(=O)Cc2csc(Nc3nc(=S)[nH]c4ccccc34)n2)c1`, the max response was 10.3% (inactive). The value for `CC1(C)CC(=O)CC2(C1)NCC(c1ccccc1Cl)c1c2[nH]c2ccccc12` (stereo unspecified) was 2.51% (inactive); that for `NS(=O)(=O)c1ccc(NC(=S)Nc2ccc(Br)c(Cl)c2)cc1` was -1.56% (inactive); that for `COc1ccc(C(=O)NC(=S)N2CCNC(=O)C2CC(=O)OC(C)C)cc1` (stereo unspecified) was 0.131% (inactive). Turning to `CCS(=O)(=O)n1nc(-c2ccc(OC)cc2)nc1SC`, the max response is 23.6% (active). In the case of `Cc1cccc(NC(=O)C2CCCN(C(=O)NCc3ccccc3)C2)c1C` (stereo unspecified), the max response is 1.32% (inactive). For `COc1ccc(OC)c(NC(=O)CN(Cc2ccc(Cl)cc2)S(C)(=O)=O)c1`, the max response is -2.07% (inactive). In the case of `Cc1cccc2sc(N(CCCN(C)C)C(=O)CCS(=O)(=O)c3ccccc3)nc12`, the max response is 8.46% (inactive).

On to `CCC(Sc1nncn1C)C(=O)Nc1nnc(-c2ccc(Cl)cc2)s1` (stereo unspecified), for which the max response was 11.6% (inactive). Take `COC(=O)c1ccc(OC(=O)c2cnccn2)cc1`: the max response is -7.13% (inactive).

With `CN(Cc1nc2ccccc2s1)C(=O)c1ccc(F)cc1`, the max response is 14.2% (inactive).

Source of the values: PubChem BioAssay AID2314 (National Center for Advancing Translational Sciences (NCATS), 2010).
